Test results reported in PubChem BioAssay (NCATS).
“And” between values parts separate entries of the source, which are not always exact repeats. Equal entries are not always repeated. Inconclusive results are not listed. The source made the active and inactive calls. Unless noted, calls come from the whole dose curve; as a rule, active = well fitted curve in the direction sought with a large enough effect; inconclusive = small, poorly fitted or top-dose-only effect, or another doubt; inactive = no such curve, though single readings can be large; an effect the other way counts as inactive or inconclusive.

How the values were obtained:
[1] = AP1 Signaling Pathway (AID 357; active = well fitted curve in either direction with a large enough effect, not every such curve was filed as active;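 note: ME-180 reporter cells stimulated with EGF at its EC50 level; % is set by controls: 0 for no effect and ±100 for the full control effect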); conditions: ME-180 AP-1-bla reporter, EGF-induced, beta-lactamase ratio, 5 h; at 7.69 µM (top of the series) unless noted
Summary of the method: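 Titration-series screen for positive or negative modulators of EC50 EGF-induced signaling in ME-180 cells carrying an AP-1-driven beta-lactamase reporter. After 5 hours at 37 degrees Celsius, CCF4 460nm/530nm emission ratio gave %Activity; AC50 values derived.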

[2] = NFAT Signaling Pathway (AID 444; active = well fitted curve in either direction with a large enough effect, not every such curve was filed as active;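 note: carbachol stimulus at about its EC50 of 1 µM final; % is set by controls: 0 for no effect and ±100 for the full control effect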); conditions: Jurkat NFAT-bla M1, carbachol, beta-lactamase ratio, 5 h; at 7.69 µM (top of the series) unless noted
Summary of the method: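 Jurkat cells with NFAT-driven β-lactamase reporter and co-expressed M1 receptor, stimulated with carbachol (final 1 uM, ~EC50), compound titration, 5 h at 37 °C. CCF4 loaded 1 h at RT; 460/530 nm ratio gave %activity and AC50.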

[3] = Stat Signaling Pathway (AID 446; active = well fitted curve in either direction with a large enough effect, not every such curve was filed as active;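 note: ME-180 cervical cancer cells given 40 pM IL-6 alongside compound; SIE-controlled beta-lactamase reporter measured as 460/530 nm FRET emission ratio; % is set by controls: 0 for no effect and ±100 for the full control effect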); conditions: ME-180 SIE beta-lactamase reporter, IL-6 stimulated, 5 h; at 7.69 µM (top of the series) unless noted
Summary of the method: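 ME-180 cells carrying a SIE-driven beta-lactamase reporter are stimulated with 40 pM IL-6 for 5 h at 37C in the presence of compound. The 460/530 nm FRET substrate ratio is read after 2.5 h at RT. Data are normalised to 300 pM IL-6 and to 125 nM JAK inhibitor controls.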

[4] = target: Glucocorticoid receptor (Homo sapiens) (UniProt P04150); assay: GR-EFC Redistribution (AID 451; calls by dose curve; note: potency is the fitted concentration of half-maximal effect); conditions: CHO-K1 GR-EFC translocation, beta-gal luminescence, 2 h
Glucocorticoid receptor (Homo sapiens), sequence (P04150 whole entry, looked up, the tested form may be a part): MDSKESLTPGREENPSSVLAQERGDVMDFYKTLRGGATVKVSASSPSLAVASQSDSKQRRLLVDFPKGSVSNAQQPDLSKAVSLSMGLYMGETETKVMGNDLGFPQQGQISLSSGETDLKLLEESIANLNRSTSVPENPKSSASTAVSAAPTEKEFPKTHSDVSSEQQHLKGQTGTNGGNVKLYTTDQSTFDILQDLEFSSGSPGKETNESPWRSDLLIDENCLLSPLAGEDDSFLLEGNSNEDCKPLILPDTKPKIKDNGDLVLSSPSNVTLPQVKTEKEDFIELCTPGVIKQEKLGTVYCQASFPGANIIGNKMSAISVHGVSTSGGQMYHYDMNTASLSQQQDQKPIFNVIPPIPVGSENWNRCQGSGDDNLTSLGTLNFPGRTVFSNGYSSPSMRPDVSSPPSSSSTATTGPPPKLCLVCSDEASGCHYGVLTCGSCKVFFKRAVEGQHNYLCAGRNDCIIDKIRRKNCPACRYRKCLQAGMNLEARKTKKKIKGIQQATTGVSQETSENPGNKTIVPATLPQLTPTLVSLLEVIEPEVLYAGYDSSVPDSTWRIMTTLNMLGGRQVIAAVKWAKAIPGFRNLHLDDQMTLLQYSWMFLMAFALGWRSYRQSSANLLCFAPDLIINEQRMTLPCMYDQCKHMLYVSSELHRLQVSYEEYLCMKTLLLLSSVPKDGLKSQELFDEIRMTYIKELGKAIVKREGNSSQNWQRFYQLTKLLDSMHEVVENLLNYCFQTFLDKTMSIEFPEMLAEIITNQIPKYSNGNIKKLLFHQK
Summary of the method: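 CHO-K1 cells expressing nuclear EA and GR-ED fragments of b-gal; compounds titrated up to 46 uM final, 2 h at 37 C. GR nuclear translocation read as complemented b-gal luminescence after 1 h RT detection.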

[5] = target: Mitogen-activated protein kinase 10 (Mus musculus) (UniProt Q61831); assay: JNK3 AlphaScreen Assay (AID 530; active = well fitted curve in either direction with a large enough effect, not every such curve was filed as active;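 note: kinase came from lysate of stimulated human HepG2 cells; signal reports phosphorylation of biotinylated GST-cJun 1-79 at Ser73 with 10 µM ATP; % is set by controls: 0 for no effect and ±100 for the full control effect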)
Summary of the method: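 qHTS format: compounds tested as titrations against IL-1beta/TNF-alpha-activated HepG2 lysate JNK3 with biotin-GST-cJun substrate and 10 uM ATP at room temperature. Loss of anti-phospho-cJun AlphaScreen signal indicates inhibition.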

[6] = target: 3',5'-cyclic-AMP phosphodiesterase 4B (Homo sapiens) (UniProt Q07343); assay: qHTS Assay for Inhibitors of PDE-IV (AID 607; active = well fitted activation curve with a large enough effect in the main read-out, with a control signal flat, not every such curve was filed as active; note: % of control where 0% means no effect)
3',5'-cyclic-AMP phosphodiesterase 4B (Homo sapiens), sequence (Q07343 whole entry, looked up): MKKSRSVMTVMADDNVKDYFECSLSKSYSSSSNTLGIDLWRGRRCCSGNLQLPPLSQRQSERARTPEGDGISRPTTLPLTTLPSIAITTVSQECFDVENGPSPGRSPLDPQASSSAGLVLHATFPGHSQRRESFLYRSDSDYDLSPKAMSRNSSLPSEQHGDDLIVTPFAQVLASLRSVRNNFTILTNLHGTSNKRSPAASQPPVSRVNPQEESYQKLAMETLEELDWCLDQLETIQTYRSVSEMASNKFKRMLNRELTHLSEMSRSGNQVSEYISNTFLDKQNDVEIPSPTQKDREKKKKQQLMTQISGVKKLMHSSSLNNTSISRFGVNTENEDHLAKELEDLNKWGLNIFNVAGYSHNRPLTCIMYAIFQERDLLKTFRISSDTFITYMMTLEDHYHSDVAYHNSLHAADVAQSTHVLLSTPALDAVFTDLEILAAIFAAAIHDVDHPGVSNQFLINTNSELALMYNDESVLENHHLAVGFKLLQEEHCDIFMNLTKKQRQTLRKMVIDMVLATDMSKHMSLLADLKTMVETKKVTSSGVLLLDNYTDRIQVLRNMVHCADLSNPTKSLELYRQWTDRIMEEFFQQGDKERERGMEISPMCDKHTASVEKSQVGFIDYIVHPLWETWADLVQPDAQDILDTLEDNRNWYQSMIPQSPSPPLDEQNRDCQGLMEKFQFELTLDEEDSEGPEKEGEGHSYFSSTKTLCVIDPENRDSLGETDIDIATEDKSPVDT
Summary of the method: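 HEK293 ACTOne cells with CNG channel (1000/well), endogenous PDE4; membrane potential dye, compounds up to 22.9 uM final. Fluorescence Ex 535/Em 590; RO 20-1724 (100 uM final) as reference.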

[7] = Primary qHTS for small molecule stabilizers of the endoplasmic reticulum resident proteome: Secreted ER Calcium Modulated Protein (SERCaMP) assay (AID 1508630); note: % is set by controls: 0 for no effect and ±100 for the full control effect
Summary of the method: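 GLuc-SERCaMP-expressing SH-SY5Y cells, pretreated 16 h with compound, are challenged with thapsigargin to empty ER calcium stores; after 4 h, coelenterazine is added directly to the medium and luminescence is imaged.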

[8] = Confirmation and Secondary Assay for Modulators of Hemoglobin Beta Chain Splicing at IVS2 705 locus (AID 930);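 note: HeLa cells stably expressing the EGFP-705 splicing reporter; GFP fluorescence per well restored by corrected splicing of the IVS2-705 intron in EGFP; % of control where 0% means no effect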
Summary of the method: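 Per-well GFP, captured at 1 x 8 µm resolution with 488 nm excitation, served as the read-out for HeLa EGFP-705 cells incubated 2 days with test compound versus DMSO.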

[9] = qHTS Assay for Lipid Storage Modulators (AID 1519; calls by dose curve); conditions: Drosophila S3 cells, BODIPY lipid droplet/cell ratio, laser cytometry, cells loaded with oleic acid
Summary of the method: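 Cells seeded at 5,000 per well were treated with compounds over a concentration series and loaded with oleic acid (400 uM, as added). Lipid droplet fluorescence (488 nm excitation, 500-530 nm channel) was read by laser-scanning cytometry and normalized to 20 uM Triacsin C.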

[10] = target: Ubiquitin carboxyl-terminal hydrolase 1 (Homo sapiens) (UniProt O94782); assay: Inhibitors of USP1/UAF1: Pilot qHTS (AID 504865); note: nearly all actives have a fitted effect of over 35% in size; note: potency is the fitted concentration of half-maximal effect
Ubiquitin carboxyl-terminal hydrolase 1 (Homo sapiens), sequence (O94782 whole entry, looked up): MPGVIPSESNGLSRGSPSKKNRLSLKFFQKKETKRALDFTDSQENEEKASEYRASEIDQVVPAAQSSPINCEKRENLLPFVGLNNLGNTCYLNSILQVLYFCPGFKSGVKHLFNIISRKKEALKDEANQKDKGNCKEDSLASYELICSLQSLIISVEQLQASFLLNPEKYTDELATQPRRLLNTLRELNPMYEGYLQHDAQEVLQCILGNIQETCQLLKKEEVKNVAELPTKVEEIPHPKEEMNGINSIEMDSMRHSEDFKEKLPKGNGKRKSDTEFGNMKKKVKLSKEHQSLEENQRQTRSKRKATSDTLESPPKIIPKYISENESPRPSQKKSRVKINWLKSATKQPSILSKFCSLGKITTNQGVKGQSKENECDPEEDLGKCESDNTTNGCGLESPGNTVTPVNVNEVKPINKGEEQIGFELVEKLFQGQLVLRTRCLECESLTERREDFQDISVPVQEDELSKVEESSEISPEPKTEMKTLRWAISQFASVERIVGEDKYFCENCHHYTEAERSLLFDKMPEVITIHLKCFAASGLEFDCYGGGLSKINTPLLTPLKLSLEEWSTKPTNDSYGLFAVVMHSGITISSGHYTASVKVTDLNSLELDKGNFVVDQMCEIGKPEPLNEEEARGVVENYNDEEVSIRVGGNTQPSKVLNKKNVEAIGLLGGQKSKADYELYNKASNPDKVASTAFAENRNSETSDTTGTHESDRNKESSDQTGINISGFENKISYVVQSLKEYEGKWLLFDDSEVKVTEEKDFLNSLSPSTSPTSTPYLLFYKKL
Summary of the method: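 Kinetic fluorescence assay: 1nM USP1/UAF1, 15 min compound preincubation, then 150nM Ub-Rho; 480/540 nm.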

[11] = target: Cytochrome P450 1A2 (Homo sapiens) (UniProt P05177); assay: p450-cyp1a2 (AID 410; calls by dose curve; note: potency is the fitted concentration of half-maximal effect)
Cytochrome P450 1A2 (Homo sapiens), sequence (P05177 whole entry, looked up): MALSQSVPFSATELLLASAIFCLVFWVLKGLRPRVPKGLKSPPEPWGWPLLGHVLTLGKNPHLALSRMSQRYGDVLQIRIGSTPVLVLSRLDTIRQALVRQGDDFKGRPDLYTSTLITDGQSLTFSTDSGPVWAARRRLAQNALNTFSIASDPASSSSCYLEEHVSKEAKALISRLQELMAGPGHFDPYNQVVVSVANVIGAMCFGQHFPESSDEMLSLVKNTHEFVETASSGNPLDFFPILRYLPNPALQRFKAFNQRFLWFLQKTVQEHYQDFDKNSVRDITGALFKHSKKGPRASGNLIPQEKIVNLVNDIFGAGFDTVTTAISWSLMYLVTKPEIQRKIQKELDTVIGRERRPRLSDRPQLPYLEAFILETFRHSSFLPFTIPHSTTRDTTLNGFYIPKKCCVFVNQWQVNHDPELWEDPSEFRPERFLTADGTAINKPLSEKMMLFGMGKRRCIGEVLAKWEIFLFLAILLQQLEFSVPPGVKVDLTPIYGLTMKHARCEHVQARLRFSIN
Summary of the method: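 Inhibition was calculated relative to 57 uM furafylline (full inhibition). The reaction used human CYP1A2 at 20nM with Luciferin-ME at its Km, 100uM, driven by an NADPH-regenerating system for 60 min at room temperature.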

[12] = target: Glucocorticoid receptor (Homo sapiens) (UniProt P04150); assay: GR-GFP Redistribution (AID 450;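 active = compounds whose dose series gives a full or clear partial fitted curve of increased nuclear translocation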; note: potency is the fitted concentration of half-maximal effect); conditions: U2OS GR-GFP nuclear translocation, laser cytometry, 2 h
[13] = target: Cytochrome P450 3A4 (Homo sapiens) (UniProt P08684); assay: qHTS Assay for Activators of Cytochrome P450 3A4 (AID 885); note: nearly all actives have a fitted effect of over 65% in size
Cytochrome P450 3A4 (Homo sapiens), sequence (P08684 whole entry, looked up): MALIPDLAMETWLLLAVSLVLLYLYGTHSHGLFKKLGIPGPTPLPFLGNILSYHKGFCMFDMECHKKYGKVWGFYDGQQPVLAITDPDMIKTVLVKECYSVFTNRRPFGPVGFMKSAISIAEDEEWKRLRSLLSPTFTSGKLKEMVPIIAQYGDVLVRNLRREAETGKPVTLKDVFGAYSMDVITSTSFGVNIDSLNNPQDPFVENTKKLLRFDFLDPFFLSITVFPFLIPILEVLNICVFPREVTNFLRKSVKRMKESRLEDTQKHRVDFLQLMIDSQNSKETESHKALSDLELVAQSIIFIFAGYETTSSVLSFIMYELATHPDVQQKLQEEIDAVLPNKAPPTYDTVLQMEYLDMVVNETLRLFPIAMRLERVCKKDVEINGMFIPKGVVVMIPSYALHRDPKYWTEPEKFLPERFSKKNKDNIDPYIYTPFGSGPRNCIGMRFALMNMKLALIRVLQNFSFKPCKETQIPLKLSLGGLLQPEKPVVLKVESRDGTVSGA
Summary of the method: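 Human CYP3A4 (20 nM) with Luciferin-PPXE at 25 uM (its KM) in 200 mM KPO4; 10 min compound preincubation, then NADPH regeneration and 60 min reaction at RT. Luciferin read by luminescence; normalized to 57 uM ketoconazole full inhibition.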

[14] = target: Lysosomal acid glucosylceramidase (Homo sapiens) (UniProt P04062); assay: Glucocerebrosidase-p2 (AID 348; in the data active = potency below about 10 µM; note: potency is the fitted concentration of half-maximal effect); conditions: purified GBA, blue fluorogenic substrate, 40 min
Lysosomal acid glucosylceramidase (Homo sapiens), sequence (P04062 whole entry, looked up): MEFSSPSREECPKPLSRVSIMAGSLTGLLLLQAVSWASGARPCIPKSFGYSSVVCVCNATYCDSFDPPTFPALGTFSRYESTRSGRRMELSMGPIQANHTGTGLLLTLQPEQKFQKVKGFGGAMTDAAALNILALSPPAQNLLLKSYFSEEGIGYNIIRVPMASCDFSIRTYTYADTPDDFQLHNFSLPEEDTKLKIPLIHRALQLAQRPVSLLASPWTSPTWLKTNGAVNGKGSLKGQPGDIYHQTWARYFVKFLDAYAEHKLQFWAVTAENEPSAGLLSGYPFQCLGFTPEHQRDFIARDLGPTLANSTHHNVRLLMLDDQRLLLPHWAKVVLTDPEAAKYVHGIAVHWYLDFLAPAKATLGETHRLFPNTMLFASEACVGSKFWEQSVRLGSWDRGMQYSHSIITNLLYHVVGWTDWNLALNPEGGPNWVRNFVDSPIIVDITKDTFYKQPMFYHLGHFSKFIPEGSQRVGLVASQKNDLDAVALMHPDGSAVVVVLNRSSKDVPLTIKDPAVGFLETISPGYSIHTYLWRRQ
Summary of the method: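 Compounds titrated from 0.6 nM upwards against 0.2 nM enzyme in pH 5.9 citric acid/KH2PO4, taurocholate, tween-20; blue fluorogenic substrate 80 uM, 40 min room temperature, stopped and read Ex 365/Em 440 for AC50.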

[15] = target: Cytochrome P450 3A4 (Homo sapiens) (UniProt P08684); assay: qHTS Assay for Inhibitors and Substrates of Cytochrome P450 3A4 (AID 884); note: nearly all actives have a fitted effect of over 50% in size; note: potency is the fitted concentration of half-maximal effect
Summary of the method: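 20 nM human CYP3A4 with 25 uM Luciferin-PPXE (at KM) in 200 mM KPO4, preincubated 10 min with compound; NADPH regeneration started a 60 min RT reaction. Luciferin detected by luminescence, normalized to 57 uM ketoconazole as full inhibition.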

[16] = target: Dual specificity protein kinase CLK4 (Homo sapiens) (UniProt Q9HAZ1); assay: qHTS Assay for Inhibitors of CDC-like Kinase 4 (Kinase-Glo Assay) (AID 1770); note: potency is the fitted concentration of half-maximal effect; nearly all actives have a fitted effect of over 65% in size
Dual specificity protein kinase CLK4 (Homo sapiens), sequence (Q9HAZ1 whole entry, looked up): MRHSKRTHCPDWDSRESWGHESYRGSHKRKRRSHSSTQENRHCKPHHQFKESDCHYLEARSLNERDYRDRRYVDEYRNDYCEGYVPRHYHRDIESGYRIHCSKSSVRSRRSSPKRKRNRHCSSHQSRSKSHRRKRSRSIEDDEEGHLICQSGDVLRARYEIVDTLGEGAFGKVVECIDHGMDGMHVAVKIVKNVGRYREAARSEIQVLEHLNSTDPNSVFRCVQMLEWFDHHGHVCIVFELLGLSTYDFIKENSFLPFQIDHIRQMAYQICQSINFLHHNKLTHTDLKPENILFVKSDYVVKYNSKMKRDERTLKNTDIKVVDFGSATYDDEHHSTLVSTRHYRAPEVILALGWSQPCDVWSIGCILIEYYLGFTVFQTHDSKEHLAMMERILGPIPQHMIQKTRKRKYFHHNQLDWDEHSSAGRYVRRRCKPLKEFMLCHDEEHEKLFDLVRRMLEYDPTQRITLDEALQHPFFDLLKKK
Summary of the method: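 Inhibition was judged from remaining ATP, measured by Ultra-Glo luciferase bioluminescence after Clk4 (25 nM) had acted on RS peptide at 1 uM ATP for 4.5 hours, room temperature.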

[17] = target: Dual specificity protein kinase CLK4 (Homo sapiens) (UniProt Q9HAZ1); assay: qHTS Assay for Inhibitors of CDC-like Kinase 4 (ADP-Glo Assay) (AID 1771); note: potency is the fitted concentration of half-maximal effect; nearly all actives have a fitted effect of over 70% in size
Summary of the method: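 Kinase reaction: Clk4 at 25 nM, RS repeat peptide substrate at 100 uM, ATP at 1 uM, 1 hr, room temperature. Product ADP detected as luciferase signal via ADP-Glo.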

[18] = target: Rap guanine nucleotide exchange factor 3 (Homo sapiens) (UniProt O95398); assay: Confirmatory qHTS for agonist of cAMP-regulated guanine nucleotide exchange factor 3 (EPAC1) (AID 1645881);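 note: EPAC1 catalysed release of BODIPY-GDP from Rap1B seen as fluorescence loss; 100% = effect of cAMP agonist control; nearly all actives have a fitted effect of over 75% in size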
[19] = Confirmation and Secondary Assay for Modulators of Hemoglobin Beta Chain Splicing at IVS2 654 locus (AID 910);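 note: HeLa cells stably carrying EGFP split by mutant beta-globin IVS2-654 intron; % of control where 0% means no effect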
Summary of the method: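 HeLa cells stably expressing EGFP interrupted by β-globin IVS2-654 intron, seeded overnight in Opti-MEM/2% FCS, then treated 2 days at 37 °C. Restored splicing read as total peak GFP intensity per well by laser scanning cytometry (488 nm excitation, 500–520 nm emission); 500 nM antisense PNA as control.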

[20] = measured here: cell count channel max response
[21] = measured here: lipid channel max response

With `CC(C)NC(=O)N1CC[C@@]2(CCCN(C(=O)c3ccco3)C2)C1` the activity change, negative = inhibition [1] was -6.33% (inactive), the activity change, negative = inhibition [2] was 5.58% (inactive) and the activity, negative = inhibition [3] was 8.1% (inactive). The Potency [4] was > 46 µM (inactive), the Potency [5] was “inactive” and the Potency [6] was “inactive”. For the same compound, the outcome [7] was “inactive”.
With `COC(=O)c1c(C)cc(OC(=O)c2c(C)cc(O)c(C=O)c2O)c(C)c1O` the outcome [8] was “inactive”, the activity change, negative = inhibition ([9]; at 57.5 µM (top of the series)) was -6.06% (inactive) and the max response [9, 20] was -15.4%. For the same compound, the max response [9, 21] was -19% and the Potency [10] was “inactive”.
In the case of `CCCC[P+](CCCC)(CCCC)Cc1ccc(NC(=O)[C@@H](Cc2ccc3ccccc3c2)NC(=NC2CCCCC2)NC2CCCCC2)cc1`, the Potency [11] is reported as 31.6 µM (active), the Potency [12] is reported as > 46 µM (inactive) and the Potency [4] is reported as > 46 µM (inactive). The Potency [13] was “inactive” and the outcome [7] was “inactive”.
In the case of `COc1cccc(-c2cc(NCCc3c[nH]c4ccc(OC)cc34)ncn2)c1`, the Potency [14] is reported as > 11.4 µM (inactive), the activity change, negative = inhibition [1] is reported as -7.38% (inactive) and the Potency [11] is reported as 0.794 µM (active). The activity change, negative = inhibition [2] was -9.49% (inactive), the activity, negative = inhibition [3] was -5.09% (inactive) and the Potency [12] was > 46 µM (inactive). The Potency [4] was > 46 µM (inactive), the Potency [6] was “inactive” and the Potency [15] was 7.94 µM (active). For the same compound, the Potency [13] was “inactive”, the activity change, negative = inhibition ([9]; at 57.5 µM (top of the series)) was 7.02% (inactive) and the max response [9, 20] was 8.88%. The max response [9, 21] was 13.2%, the Potency [16] was 4.47 µM (active) and the Potency [17] was 12.6 µM (active). The Potency [10] was “inactive” and the Potency [18] was “inactive”.
With `CCCCCC/C=C\CCCCCCCc1cccc(O)c1C(=O)O` the Potency [15] was “inactive”, the Potency [19] was “inactive” and the outcome [8] was “inactive”. The activity change, negative = inhibition ([9]; at 57.5 µM (top of the series)) was 8.36% (inactive), the max response [9, 20] was 7.08% and the max response [9, 21] was 17.7%. For the same compound, the Potency [10] was 79.4 µM (active).
With `Cc1[nH]ccc2c1[nH]c1cc(=O)ccc12` the activity change, negative = inhibition [2] was -37.6% [at 17.2 µM] (inactive), the activity, negative = inhibition [3] was 4.88% [at 17.2 µM] (inactive) and the Potency [12] was > 20.6 µM (inactive) and > 46 µM (inactive). For the same compound, the Potency [4] was > 20.6 µM (inactive) and > 46 µM (inactive), the Potency [5] was “inactive” and the Potency [6] was “inactive”. For the same compound, the outcome [8] was “inactive”, the activity change, negative = inhibition ([9]; at 25.7 µM (top of the series)) was -0.514% (inactive) and the activity change, negative = inhibition ([9]; at 57.5 µM (top of the series)) was 6.27% (inactive). For the same compound, the max response [9, 20] was 11.1% and 0.549%, the max response [9, 21] was 9.17% and 10.7% and the Potency [10] was “inactive”.
With `O=C(CCCc1ccc(-c2ccccc2F)cc1)Nc1ccc(O)cc1` the Potency [15] was 31.6 µM (active), the Potency [13] was “inactive” and the outcome [7] was “inactive”.
In the case of `Cc1ccccc1-c1ccc2ncnc(N(C)C)c2c1`, the Potency [14] is reported as > 11.4 µM (inactive), the activity change, negative = inhibition [1] is reported as 13.7% (inactive) and the Potency [11] is reported as 0.631 µM (active). For the same compound, the activity change, negative = inhibition [2] was 7.63% (inactive), the activity, negative = inhibition [3] was -4.62% (inactive) and the Potency [12] was > 46 µM (inactive). The Potency [4] was > 46 µM (inactive), the Potency [5] was “inactive” and the Potency [15] was 3.16 µM (active). The Potency [13] was “inactive”, the activity change, negative = inhibition ([9]; at 57.5 µM (top of the series)) was 1.72% (inactive) and the max response [9, 20] was -2.12%. For the same compound, the max response [9, 21] was -3.73%, the Potency [17] was 28.2 µM (active) and the Potency [10] was “inactive”. For the same compound, the Potency [18] was “inactive”.
